These results are taken from ChEMBL document CHEMBL1201862, “PubChem BioAssay data set” (2004).

Out of some 57,000 […] screened, about 4,900 (8.6%) were called active. Cut-off read from the data, not from the text of the source: active = GI50 up to about 1.1 µM and inactive = higher. The entries come from a sample that favours actives as a whole. Entries with a potency or affinity are not part of this list.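 Assay format: 96-well plates, 48-hour exposure. GI50 marks 50% less growth.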

This experiment deals with MOLT-4. The experiment is described as follows: NCI tumour cell line growth inhibition, 48 h.
In the case of “[Bis(aminomethyl)ethylmethylsilane]tetrachloroplatinum(IV), CHEMBL2146192”, the GI50 turned out to be 0.531 µM. The substance “[Bis(aminomethyl)tetramethylenesilane]tetrachloropaltinum(IV), CHEMBL2146189” displayed a GI50 of 0.824 µM. Turning to “cis-Bis[[(trimethylsilyl)methyl]amino]tetrachloroplatinum(IV), CHEMBL2146191”, the GI50 was 2 µM. Substance “[Bis(aminomethyl)dimethylsilane]tetrachloroplatinum(IV), CHEMBL2146190” registered a GI50 of 1.68 µM.

Substance CISPLATIN, CHEMBL11359 returned a GI50 of 1.43 µM. In turn, “[Bis(aminomethyl)dimethylsilane]dichloroplatinum (II), CHEMBL2146201” registered a GI50 of 5 µM.

Substance “[Bis(aminomethyl)tetramethylenesilane]dichloropaltinum(II), CHEMBL2146205” had a GI50 of 2.09 µM. As to “[Bis(aminomethyl)diethylsilane]tetrachloroplatinum(IV), CHEMBL2146203”, the GI50 amounted to 0.561 µM.

Regarding “mu-(1,7-nanodiamine-N,N')bis-(cis-aminedichloroplatimum (II)), CHEMBL2146215”, the GI50 came to 0.592 µM.

Consider “[Bis(aminomethyl)pentamethylenesilane]tetrachloropaltinum(IV), CHEMBL2146204”, for which the GI50 came to 0.505 µM.

In turn, “[Bis(aminomethyl)pentamethylenesilane]dichloropaltinum(II), CHEMBL2146202” yielded a GI50 of 0.325 µM.
